NS1 function inh – qHTS Assay for Inhibitors of Influenza NS1 Protein Function | Potency, µM (highest dose often 46.1 µM), for inactives: top-dose activity, positive = more growth | hit rate 0.4% among 270,000 | AID 2326, 2010; calls by dose curve; note: actives are rising curves; nearly all actives have a fitted effect of over 50% in size
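Read-out: OD600 growth recovery of NS1-expressing budding yeast. Cells grown overnight at 30C in -URA glucose medium, washed, resuspended and diluted 1:100 in 2% galactose assay medium, pH 6.0. Same strain lacking NS1 served as positive control.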
Cruzain inh noDet – qHTS Assay for Promiscuous and Specific Inhibitors of Cruzain (without detergent). AID 1476, 2009. hit rate 2.3% among 200,000. Potency, µM, for the others: max response, negative = inhibition, usual class: inhibitors. purified cruzain, Z-FR-AMC fluorescence, no detergent;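 note: plate controls were enzyme without inhibitor for no effect and buffer without enzyme for full effect; nearly all actives have a fitted effect of over 40% in size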
Target sequence (P25779 123-467 limits assumed): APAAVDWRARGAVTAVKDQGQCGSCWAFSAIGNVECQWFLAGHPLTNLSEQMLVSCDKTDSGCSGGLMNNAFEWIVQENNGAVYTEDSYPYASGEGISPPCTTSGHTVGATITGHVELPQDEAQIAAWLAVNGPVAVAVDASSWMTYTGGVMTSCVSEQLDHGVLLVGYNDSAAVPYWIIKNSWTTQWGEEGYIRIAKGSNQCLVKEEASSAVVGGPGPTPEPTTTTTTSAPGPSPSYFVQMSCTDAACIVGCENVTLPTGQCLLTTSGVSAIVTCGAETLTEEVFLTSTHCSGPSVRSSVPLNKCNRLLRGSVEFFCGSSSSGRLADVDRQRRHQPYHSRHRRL
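Detergent-free condition (0.00005% Triton X-100) in acetate buffer pH 5.5 with DTT. 1.5 nM enzyme and compound were pre-mixed 15 min, then 2 uM Z-FR-AMC substrate added; reaction progress from fluorescence change between first and third reads (60 s).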
Cruzain Triton – qHTS Assay for Promiscuous and Specific Inhibitors of Cruzain (with detergent) | Potency, µM, inactives show max response, negative = inhibition, usual class: inhibitors | hit rate 0.43% among 200,000 | purified cruzain, Z-FR-AMC fluorescence, 0.01% Triton | Cruzipain (Trypanosoma cruzi), P25779;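 note: plate controls were neutral wells for no effect and buffer without enzyme for full effect; nearly all actives have a fitted effect of over 40% in size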
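Steps: dispense cruzain (1.5 nM final) in acetate buffer pH 5.5 with DTT and 0.01% Triton X-100; pin-transfer compounds; incubate 15 min RT; add Z-FR-AMC (2 uM final); read fluorescence every 30 s, using the 60 s intensity change.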
An asterisk follows results filed as active; ? = inconclusive; . = no result shown. The entries come from a sample that favours hits as a whole. Unless noted, calls come from the whole dose curve; as a rule, active = well fitted curve in the direction sought with a large enough effect; inconclusive = small, poorly fitted or top-dose-only effect, or another doubt; inactive = no such curve, though single readings can be large; an effect the other way counts as inactive or inconclusive. Potency is the fitted concentration of half-maximal effect.

SMILES	NS1 function inh	Cruzain inh noDet	Cruzain Triton
Cc1sc2ncn(CC(=O)N(C)c3ccc(Br)cc3)c(=O)c2c1S(=O)(=O)N1CCC(C)CC1	.	0.7%	-2.7%
O=C(CNC(=O)c1ccc(Cl)cc1Cl)OCC(=O)c1ccc2c(c1)OCCO2	-47.4%	3.16µM*	3.16µM*
CN(C)c1ccc(NC(=O)CSc2nnc(-c3ccco3)c(-c3ccco3)n2)cc1	-4.2%	.	.
COc1ccccc1CNC(=O)Cc1ccc(C)cc1	-4.7%	.	.
O=C(CSCc1nc2ccccc2[nH]1)Nc1ccc2ccccc2c1	-7.6%	?	-22.0%
COc1cc2cc(C(N)=O)c(N)nc2cc1OC	-0.6%	15.8µM*	28.2µM*
Cc1nn(-c2ccccc2)c2sc(-c3nnc(SCC(=O)O)o3)cc12	1.9%	?	-16.6%
CC(C)(O)[C@H](O)COc1c2occc2cc2ccc(=O)oc12	0.7%	0.2%	0.4%
O=C(COc1ccc(Br)cc1Br)NC(=S)Nc1cccc(CO)c1	-4.8%	?	-9.3%
COc1cc(/C=N/NC(=O)COc2c(C)cc([N+](=O)[O-])cc2C)ccc1OC(=O)c1ccccc1Br	27.5%	10µM*	-4.5%
c1ccc(CNc2oc(-c3ccccc3)nc2-c2ccccc2)cc1	.	-9.5%	-1.2%
CC(=O)Nc1ccc(NC(=O)c2cc(-c3ccc4c(c3)OCCO4)on2)cc1	.	-8.3%	-0.2%
COc1cc(OC)cc(C(=O)NCC(=O)OCc2nc3ccccc3s2)c1	-6.1%	.	.
COc1ccc(C2(C)NC(=O)N(CC(=O)Nc3ccc(-c4nc5ccc(C)cc5s4)cc3)C2=O)cc1 (stereo not given)	12.0%	.	.
Cc1ccc(C(=O)C(OC(=O)CNC(=O)c2ccc(Cl)cc2)c2ccccc2)cc1 (stereo not given)	?	10µM*	6.31µM*
Cc1cc(C)c[n+](CC(=O)c2ccc(-c3ccccc3)cc2)c1	17.2%	-7.3%	-1.4%
O=C(COC(=O)CNC(=O)c1ccccc1)Nc1nc(-c2ccccc2)cs1	2.5%	?	25.1µM*
COc1ccc(S(=O)(=O)Nc2ccccc2C(=O)Nc2nc(-c3ccc(F)cc3)cs2)cc1OC	-52.1%	20µM*	-14.0%
O=C(CSc1oc(-c2ccco2)nc1S(=O)(=O)c1ccc(Cl)cc1)c1ccc(Cl)cc1	.	25.1µM*	-6.4%
N#Cc1ccc(Oc2ccc(-c3nc4ccccc4nc3-c3ccccc3)cc2)cc1C#N	-3.2%	?	-4.2%
CCOc1ccc(NC(=O)/C(C#N)=C\c2ccc(-c3ccc(Cl)cc3)o2)cc1	.	-3.7%	-1.5%
C/C(=N\OC(=O)c1c(-c2ccccc2Cl)noc1C)c1ccncc1	4.1%	.	.
CCOc1ccc(Br)cc1S(=O)(=O)Nc1ccc(C(=O)Nc2ccccc2OC)cc1	1.7%	15.8µM*	-5.0%
CCOC(=O)c1c(NC(=O)c2cnn3c2NC(c2cccc(OC)c2)CC3C(F)(F)F)sc2c1CCCC2 (stereo not given)	?	3.16µM*	-1.1%
O=C(COc1ccccc1)Nc1nc2ccccc2[nH]1	-13.2%	-14.2%	-3.9%
SMILES	NS1 function inh	Cruzain inh noDet	Cruzain Triton
Cc1ccccc1NC(=O)COC(=O)c1ccc(CSc2ccc(Cl)cc2)cc1	1.0%	10µM*	2.9%
COc1ccccc1CNc1ccnc(-c2cccc(C#N)c2)n1	.	3.0%	3.3%
COc1ccc(-c2c(C)cc3oc(=O)cc(-c4ccccc4)c3c2C)cc1	.	31.6µM*	-1.9%
Oc1ccc(Br)cc1-c1cc(-c2ccc(Cl)cc2)n[nH]1	2.9%	31.6µM*	8.2%
Cc1cc(C)n(-c2nc(C)nc(NCc3ccccc3)n2)n1	-43.1%	-4.3%	4.1%
Cc1ccccc1Nc1nnc(SCc2cc([N+](=O)[O-])cc3c2OCOC3)s1	-0.3%	12.6µM*	0.8%
O=C(Cc1ccc(Cl)cc1)Nc1ccccc1Sc1ccccc1	1.9%	-17.0%	-8.0%
COc1ccc(C(=O)NC2CC2)cc1OC1CCN(Cc2ccc(Cl)cc2)CC1	-4.8%	.	.
CCCCCOc1ccc(C(=O)CCC(=O)N2CCCC2)cc1	-11.0%	.	.
COC(=O)c1ccc(NC(=O)COc2ccc(C3C(C#N)=C(N)Oc4c3ccc3ccccc43)cc2OC)cc1 (stereo not given)	?	7.94µM*	2.4%
CCOC(=O)CN1C=C(c2ccc3ccccc3n2)C(C[N+](=O)[O-])c2ccccc21 (stereo not given)	1.0%	25.1µM*	-3.7%
CCN(CC)c1ccc(/C=N/N(c2ccccc2)c2ccccc2)c(O)c1	17.5%	?	-4.4%
O=C(Nc1nc(-c2ccc3c(c2)OCO3)cs1)C1COc2ccccc2O1 (stereo not given)	?	?	-8.3%
O=C(Nc1ncc(Cc2ccccc2Cl)s1)c1ccc([N+](=O)[O-])cc1	6.3%	?	-1.6%
CCCC(C)NC(=S)NC(=O)c1cc(S(=O)(=O)N2CCOCC2)ccc1C (stereo not given)	6.7%	3.9%	-7.6%
O=C(NCC1CCCO1)C1CCC(=O)N1CCc1ccccc1 (stereo not given)	-0.6%	2.1%	1.1%
C=CCn1c(=O)c2ccccc2n2c(SCC(=O)c3ccccc3)nnc12	5.5%	15.8µM*	-1.1%
CCC(=O)OCc1cnc(C)c2oc(=O)c(C(=O)Nc3ccc(CC)cc3)cc12	.	1.9%	0.3%
COc1ccc(/C=C/c2nnc(NC(=O)COc3ccccc3)s2)cc1	1.6%	.	.
Cc1ccccc1OCCNC(=O)c1ccc2ccccc2n1	-43.5%	7.9%	-7.1%
N#Cc1cncc(-c2ccc3c(c2)OCCOCCOCCOCCOCCO3)n1	3.5%	-15.2%	-11.2%
O=C(Nc1ccc(Cn2cccn2)cc1)c1ccc(COc2ccc(Br)cc2)cc1	5.1%	12.6µM*	2.4%
COCCNC(=O)c1ccc(Cn2c(=S)[nH]c3cc4c(cc3c2=O)OCO4)cc1	-18.5%	-9.0%	3.1%
COc1cc(/C=N/NC(N)=O)ccc1OCC(=O)Nc1ccc(C)c(C)c1	27.0%	-22.0%	-5.0%
O=C(NC(=S)Nc1ccccc1N1CCCC1)c1ccc(-c2cccc([N+](=O)[O-])c2)o1	?	5.01µM*	-9.9%
Cc1ccc(CNC(=O)/C=C/c2ccc(Br)o2)cc1	-13.6%	-1.0%	-15.8%

Screens as filed in PubChem BioAssay.
